The text below walks through data of ChEMBL document CHEMBL2218924, “A broad activity screen in support of a chemogenomic map for kinase signalling research and drug discovery” (Biochem J, 2013).

The structures appear in SMILES notation.

Experiment [1] addresses Focal adhesion kinase 1 (Homo sapiens) (UniProt Q05397). As to conditions: at 10 µM.
Experiment [2] addresses Fibroblast growth factor receptor 1 (Homo sapiens) (UniProt P11362). As to conditions: at 1 µM.
Experiment [3] shares this target. As to conditions: at 10 µM.
Experiment [4] concerns the target Fibroblast growth factor receptor 2 (Homo sapiens) (UniProt P21802). As to conditions: at 1 µM.
The target is the same in experiment [5]. As to conditions: at 10 µM.
Experiment [6] concerns the target Fibroblast growth factor receptor 3 (Homo sapiens) (UniProt P22607). As to conditions: at 1 µM.
Experiment [7] shares this target. As to conditions: at 10 µM.
The target of experiment [8] is Fibroblast growth factor receptor 4 (Homo sapiens) (UniProt P22455). As to conditions: at 10 µM.
The target in experiment [9] is Tyrosine-protein kinase Fer (Homo sapiens) (UniProt P16591). As to conditions: at 10 µM.
Experiment [10] addresses Tyrosine-protein kinase Fes/Fps (Homo sapiens) (UniProt P07332). As to conditions: at 10 µM.
In experiment [11] the target is Tyrosine-protein kinase Fgr (Homo sapiens) (UniProt P09769). As to conditions: at 1 µM.
Chain of Tyrosine-protein kinase Fgr (Homo sapiens) (P09769 2-529 limits assumed): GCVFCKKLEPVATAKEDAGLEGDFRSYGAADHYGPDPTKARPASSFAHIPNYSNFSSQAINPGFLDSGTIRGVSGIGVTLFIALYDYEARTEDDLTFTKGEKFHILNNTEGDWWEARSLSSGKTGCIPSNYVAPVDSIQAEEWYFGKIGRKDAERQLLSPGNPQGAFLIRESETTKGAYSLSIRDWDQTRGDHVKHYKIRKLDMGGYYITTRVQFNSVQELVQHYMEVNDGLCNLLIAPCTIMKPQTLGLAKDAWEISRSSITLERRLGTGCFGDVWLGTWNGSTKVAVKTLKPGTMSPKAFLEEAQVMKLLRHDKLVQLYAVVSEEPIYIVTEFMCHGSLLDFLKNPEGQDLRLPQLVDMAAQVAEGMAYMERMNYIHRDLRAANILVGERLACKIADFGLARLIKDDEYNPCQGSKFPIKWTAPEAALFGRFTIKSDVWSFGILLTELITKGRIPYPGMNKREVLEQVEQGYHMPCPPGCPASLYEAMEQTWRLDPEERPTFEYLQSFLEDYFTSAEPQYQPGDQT
Experiment [12] has the same target. As to conditions: at 10 µM.
Experiment [13] has as its target Vascular endothelial growth factor receptor 1 (Homo sapiens) (UniProt P17948). As to conditions: at 1 µM.
Experiment [14] has the same target. As to conditions: at 10 µM.
The target of experiment [15] is Receptor-type tyrosine-protein kinase FLT3 (Homo sapiens) (UniProt P36888). As to conditions: at 1 µM.
Chain of Receptor-type tyrosine-protein kinase FLT3 (Homo sapiens) (P36888 whole entry): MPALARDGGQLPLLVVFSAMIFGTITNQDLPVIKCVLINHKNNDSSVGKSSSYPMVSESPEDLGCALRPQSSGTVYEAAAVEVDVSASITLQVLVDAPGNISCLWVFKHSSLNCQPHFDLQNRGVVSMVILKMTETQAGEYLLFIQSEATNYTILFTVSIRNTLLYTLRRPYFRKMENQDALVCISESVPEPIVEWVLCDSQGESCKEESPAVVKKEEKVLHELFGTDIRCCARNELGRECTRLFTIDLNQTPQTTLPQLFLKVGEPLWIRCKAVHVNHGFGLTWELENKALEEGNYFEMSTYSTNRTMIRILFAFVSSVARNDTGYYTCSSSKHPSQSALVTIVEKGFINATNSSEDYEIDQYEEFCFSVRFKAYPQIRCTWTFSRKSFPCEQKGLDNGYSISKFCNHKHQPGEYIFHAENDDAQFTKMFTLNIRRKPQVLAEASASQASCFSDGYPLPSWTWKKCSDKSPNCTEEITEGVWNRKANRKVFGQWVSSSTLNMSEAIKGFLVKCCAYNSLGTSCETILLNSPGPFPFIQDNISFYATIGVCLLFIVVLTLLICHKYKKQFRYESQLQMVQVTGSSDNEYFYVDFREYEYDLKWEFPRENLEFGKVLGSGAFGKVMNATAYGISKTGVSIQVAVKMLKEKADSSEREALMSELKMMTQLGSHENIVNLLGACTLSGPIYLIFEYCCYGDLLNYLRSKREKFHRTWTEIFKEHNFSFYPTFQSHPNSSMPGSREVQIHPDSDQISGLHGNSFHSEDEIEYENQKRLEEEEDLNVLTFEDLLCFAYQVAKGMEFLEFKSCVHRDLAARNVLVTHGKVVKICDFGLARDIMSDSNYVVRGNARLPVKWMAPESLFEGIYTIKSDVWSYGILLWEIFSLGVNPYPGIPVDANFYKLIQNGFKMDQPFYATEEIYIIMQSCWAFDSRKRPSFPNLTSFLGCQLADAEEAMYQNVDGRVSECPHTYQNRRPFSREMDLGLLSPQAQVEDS
Experiment [16] has the same target. As to conditions: at 10 µM.
Experiment [17] has as its target Vascular endothelial growth factor receptor 3 (Homo sapiens) (UniProt P35916). As to conditions: at 1 µM.
The target in experiment [18] is Tyrosine-protein kinase Fer (Homo sapiens) (UniProt P16591). As to conditions: at 1 µM.
For experiment [19], the target named is Tyrosine-protein kinase Fes/Fps (Homo sapiens) (UniProt P07332). As to conditions: at 1 µM.
Chain of Tyrosine-protein kinase Fes/Fps (Homo sapiens) (P07332 whole entry): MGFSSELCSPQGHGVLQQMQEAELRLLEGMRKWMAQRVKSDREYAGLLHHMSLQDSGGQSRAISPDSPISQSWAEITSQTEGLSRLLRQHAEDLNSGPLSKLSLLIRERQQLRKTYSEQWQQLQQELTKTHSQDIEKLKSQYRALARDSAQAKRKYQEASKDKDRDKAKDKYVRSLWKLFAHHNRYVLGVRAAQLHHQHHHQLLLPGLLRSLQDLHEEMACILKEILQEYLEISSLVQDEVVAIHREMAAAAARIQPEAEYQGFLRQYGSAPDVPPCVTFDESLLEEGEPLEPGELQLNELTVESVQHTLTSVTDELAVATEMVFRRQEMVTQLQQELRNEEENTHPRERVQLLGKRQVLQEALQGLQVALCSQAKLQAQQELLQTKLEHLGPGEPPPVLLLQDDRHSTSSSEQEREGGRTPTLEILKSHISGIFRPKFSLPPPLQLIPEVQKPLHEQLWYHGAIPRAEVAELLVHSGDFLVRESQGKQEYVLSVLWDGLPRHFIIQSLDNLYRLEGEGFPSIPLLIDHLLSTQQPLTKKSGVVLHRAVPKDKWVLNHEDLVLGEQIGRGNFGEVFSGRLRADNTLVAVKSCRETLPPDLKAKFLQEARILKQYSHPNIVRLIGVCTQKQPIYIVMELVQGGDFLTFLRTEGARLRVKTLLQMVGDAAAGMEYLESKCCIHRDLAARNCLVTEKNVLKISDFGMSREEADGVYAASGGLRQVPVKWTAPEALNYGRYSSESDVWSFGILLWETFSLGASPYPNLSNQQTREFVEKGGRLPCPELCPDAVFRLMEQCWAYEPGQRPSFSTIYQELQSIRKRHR
The target of experiment [20] is Fibroblast growth factor receptor 4 (Homo sapiens) (UniProt P22455). As to conditions: at 1 µM.

Chain of Fibroblast growth factor receptor 2 (Homo sapiens) (P21802 22-821 limits assumed): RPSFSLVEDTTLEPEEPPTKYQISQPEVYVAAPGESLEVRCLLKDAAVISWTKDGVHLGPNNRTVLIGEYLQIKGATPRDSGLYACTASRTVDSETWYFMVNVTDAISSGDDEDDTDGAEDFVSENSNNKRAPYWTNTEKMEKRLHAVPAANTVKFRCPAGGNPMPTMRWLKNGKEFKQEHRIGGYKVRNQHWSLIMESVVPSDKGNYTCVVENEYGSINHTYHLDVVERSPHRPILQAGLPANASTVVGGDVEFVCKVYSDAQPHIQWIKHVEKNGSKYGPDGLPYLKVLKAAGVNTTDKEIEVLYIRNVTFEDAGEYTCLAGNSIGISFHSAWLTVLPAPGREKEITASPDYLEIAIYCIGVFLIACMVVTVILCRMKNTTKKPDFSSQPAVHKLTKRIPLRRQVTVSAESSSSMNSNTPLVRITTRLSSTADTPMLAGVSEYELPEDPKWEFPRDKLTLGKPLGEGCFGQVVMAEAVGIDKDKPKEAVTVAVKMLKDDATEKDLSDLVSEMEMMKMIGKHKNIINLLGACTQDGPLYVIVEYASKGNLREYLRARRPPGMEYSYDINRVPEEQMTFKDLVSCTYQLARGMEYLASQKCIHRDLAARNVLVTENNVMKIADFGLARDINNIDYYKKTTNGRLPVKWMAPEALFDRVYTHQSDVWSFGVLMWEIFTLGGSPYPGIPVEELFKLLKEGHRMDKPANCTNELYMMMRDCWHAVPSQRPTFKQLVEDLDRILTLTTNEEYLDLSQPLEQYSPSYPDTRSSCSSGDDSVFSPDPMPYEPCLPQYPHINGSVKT
Chain of Focal adhesion kinase 1 (Homo sapiens) (Q05397 2-1052 limits assumed): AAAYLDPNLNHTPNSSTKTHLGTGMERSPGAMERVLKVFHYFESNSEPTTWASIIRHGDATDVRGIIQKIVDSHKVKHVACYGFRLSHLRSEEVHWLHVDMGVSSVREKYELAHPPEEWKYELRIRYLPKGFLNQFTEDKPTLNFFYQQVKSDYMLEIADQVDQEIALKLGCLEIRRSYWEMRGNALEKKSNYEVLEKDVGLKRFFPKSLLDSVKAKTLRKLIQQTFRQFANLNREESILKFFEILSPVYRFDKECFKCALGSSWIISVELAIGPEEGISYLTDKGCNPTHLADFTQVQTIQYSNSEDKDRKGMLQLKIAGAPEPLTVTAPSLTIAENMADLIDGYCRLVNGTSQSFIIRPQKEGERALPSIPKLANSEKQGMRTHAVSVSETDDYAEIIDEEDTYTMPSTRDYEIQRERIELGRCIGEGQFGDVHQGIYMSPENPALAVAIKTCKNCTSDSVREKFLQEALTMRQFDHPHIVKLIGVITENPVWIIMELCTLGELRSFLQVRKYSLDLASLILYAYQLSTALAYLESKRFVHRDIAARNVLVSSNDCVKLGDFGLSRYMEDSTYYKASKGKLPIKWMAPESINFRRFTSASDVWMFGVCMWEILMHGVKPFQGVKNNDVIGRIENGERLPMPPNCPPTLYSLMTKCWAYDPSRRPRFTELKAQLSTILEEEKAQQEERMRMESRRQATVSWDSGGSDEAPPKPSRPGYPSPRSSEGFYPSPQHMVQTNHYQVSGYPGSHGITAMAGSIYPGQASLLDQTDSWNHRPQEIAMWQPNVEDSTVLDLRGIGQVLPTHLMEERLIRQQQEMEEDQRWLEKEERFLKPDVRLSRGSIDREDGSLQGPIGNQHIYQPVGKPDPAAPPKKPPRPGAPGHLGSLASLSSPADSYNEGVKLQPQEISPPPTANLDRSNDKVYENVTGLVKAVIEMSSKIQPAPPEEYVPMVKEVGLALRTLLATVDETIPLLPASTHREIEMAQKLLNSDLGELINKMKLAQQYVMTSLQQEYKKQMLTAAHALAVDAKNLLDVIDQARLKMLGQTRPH
Chain of Fibroblast growth factor receptor 3 (Homo sapiens) (P22607 23-806 limits assumed): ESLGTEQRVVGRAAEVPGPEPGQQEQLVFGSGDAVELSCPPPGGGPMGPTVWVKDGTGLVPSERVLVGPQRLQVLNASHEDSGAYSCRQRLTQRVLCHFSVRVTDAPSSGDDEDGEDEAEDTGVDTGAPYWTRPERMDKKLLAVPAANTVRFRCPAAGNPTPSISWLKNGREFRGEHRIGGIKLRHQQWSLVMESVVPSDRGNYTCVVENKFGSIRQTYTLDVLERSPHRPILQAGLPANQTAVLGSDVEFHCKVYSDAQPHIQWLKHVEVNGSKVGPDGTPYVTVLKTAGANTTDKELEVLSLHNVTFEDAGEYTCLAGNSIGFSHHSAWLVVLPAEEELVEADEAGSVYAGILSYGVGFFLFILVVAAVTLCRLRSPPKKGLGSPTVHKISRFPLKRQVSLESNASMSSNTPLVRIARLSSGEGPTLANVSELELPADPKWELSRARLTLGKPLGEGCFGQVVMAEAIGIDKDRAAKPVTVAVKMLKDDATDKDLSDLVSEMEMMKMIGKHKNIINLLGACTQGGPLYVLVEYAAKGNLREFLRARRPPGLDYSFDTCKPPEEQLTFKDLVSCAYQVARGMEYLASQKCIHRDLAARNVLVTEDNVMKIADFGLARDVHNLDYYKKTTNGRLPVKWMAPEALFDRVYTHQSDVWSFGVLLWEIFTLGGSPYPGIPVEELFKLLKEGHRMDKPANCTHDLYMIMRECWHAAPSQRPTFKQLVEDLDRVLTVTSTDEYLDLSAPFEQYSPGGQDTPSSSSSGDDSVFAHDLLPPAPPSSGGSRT

In the case of `O=C1NC(=O)C(c2c[nH]c3ccccc23)=C1c1c[nH]c2ccccc12`, the residual activity – broadly, the signal under treatment as a percentage of the control signal – in experiment [1] came to 44%; in [2] it was 9%; in [3] it was 1%; in experiment [4] it was 37%; in experiment [5], 9%; in [6], 27%. In addition, the residual activity in experiment [7] was 4%; in experiment [8], 71%; in experiment [9] it was 52%; in experiment [10], 48%; in experiment [11], 98%; in experiment [12], 60%. Besides, the residual activity came to 4% in [13]; 1% in experiment [14]; 19% in experiment [15]; 1% in [16]; 2% in experiment [17].
Take `NCCNc1ncc(C(N)=O)c(Nc2cccc(C(F)(F)F)c2)n1`: the residual activity in experiment [1] is 7%; in experiment [2] it was 113%; in [3], 68%; in experiment [4], 100%; in experiment [5], 80%; in [18], 102%. The residual activity in experiment [9] was found to be 47%; in [19], 32%; in experiment [10] it was 3%; in experiment [11], 30%; in [12], 6%; in experiment [15], 50%. Moreover, the residual activity in experiment [16] turned out to be 5%.
For the compound `O=C1Cc2c([nH]c3ccc(Br)cc23)-c2ccccc2N1`, the residual activity in experiment [1] is 28%; in [2], 87%; in experiment [3] it was 32%; in [6] it was 127%; in [7] it was 87%; in experiment [8], 96%. Also, the residual activity in experiment [19] was determined as 63%; in experiment [10], 38%; in experiment [13] it was 77%; in experiment [14], 39%; in [15] it was 65%; in [16] it was 34%. The residual activity in [17] came to 56%.
Turning to `CC(C)(C)n1nc(Cc2cccc3ccccc23)c2c(N)ncnc21`, the residual activity in experiment [1] came out at 81%; in experiment [2], 28%; in [3], 2%; in [4], 62%; in experiment [5], 18%; in experiment [20], 115%. Besides, the residual activity in [8] is 72%; in experiment [18] it was 104%; in experiment [9], 39%; in [19] it was 95%; in experiment [10], 27%; in [11], 35%. Further, the residual activity in [12] was determined as 4%; in experiment [13] it was 62%; in [14] it was 14%; in [15], 102%; in experiment [16], 75%; in experiment [17], 42%.
Turning to `O=C1NC(=O)C(c2cn(CCCn3ccnc3)c3ccccc23)=C1Nc1ccccc1`, the residual activity in experiment [1] was found to be 71%; in [2], 77%; in [3] it was 17%; in experiment [4] it was 113%; in [5] it was 57%; in experiment [18], 102%. Besides, the residual activity was 52% in [9]; 59% in [12]; 51% in experiment [13]; 11% in experiment [14]; 14% in experiment [15]; 0% in [16]. Further, in [17], the residual activity stood at 58%.
Consider `COc1ccc(CNC(=O)Nc2ncc([N+](=O)[O-])s2)cc1`, for which the residual activity was 102% in [2]; 77% in experiment [3]; 100% in [4]; 78% in [5]; 112% in experiment [6]; 113% in experiment [7]. For the same compound, the residual activity in experiment [11] is 31%; in experiment [12], 28%; in experiment [13] it was 74%; in experiment [14], 49%; in [17] it was 59%.
For the compound `O=C(CCCc1ccc(-c2ccccc2F)cc1)Nc1ccc(O)cc1`, the residual activity in experiment [1] is 112%; in [4], 99%; in experiment [5], 99%; in [18], 109%; in experiment [9] it was 91%; in experiment [19] it was 107%. In addition, the residual activity in experiment [10] came to 100%; in [11] it was 93%; in experiment [12] it was 92%; in experiment [13], 109%; in experiment [14], 100%; in [15], 101%. Besides, the results for the residual activity in experiment [16] and in experiment [17] were 87% and 101%, respectively.
For `COc1cc2nccc(Oc3ccc(NC(=O)Nc4cc(C)on4)c(Cl)c3)c2cc1OC`, the residual activity stood at 35% in experiment [1]; 25% in [4]; 5% in experiment [5]; 28% in [7]; 76% in [20]; 31% in experiment [8]. The residual activity was 78% in [19]; 46% in [10]; 8% in [11]; 4% in experiment [12]; -1% in experiment [17].
Regarding `N#C/C(=C\c1ccc(O)c(O)c1)C(=O)NCc1ccccc1`, the residual activity in experiment [4] turned out to be 103%; in experiment [5], 120%; in [19], 124%; in [10], 76%; in experiment [12] it was 82%.
`NC(=O)c1ccc(-c2nc(-c3ccc4c(c3)OCCO4)c(-c3ccccn3)[nH]2)cc1`: the residual activity in [4] turned out to be 117%; in [5] it was 82%; in experiment [20] it was 122%; in [8] it was 95%; in experiment [13], 82%; in experiment [14] it was 70%. In addition, the residual activity in experiment [15] amounted to 64%; in [16], 51%; in experiment [17], 79%.
`CCN1/C(=C/C(C)=O)Sc2ccc(OC)cc21`: the residual activity in experiment [12] is 73%; in experiment [14] it was 81%; in [15] it was 64%; in experiment [16], 39%.
Regarding `CC(C)[C@H](CO)Nc1nc(Nc2cc(N)cc(Cl)c2)c2ncn(C(C)C)c2n1`, the residual activity in experiment [1] amounted to 3%; in [4] it was 84%; in experiment [5] it was 22%; in [6] it was 92%; in experiment [7] it was 20%; in experiment [8], 88%. For the same compound, the residual activity is 88% in [18]; 23% in experiment [9]; 57% in [19]; 12% in experiment [10]; 33% in experiment [11]; 3% in [12]. The residual activity is 12% in experiment [15], 2% in experiment [16] and 11% in [17].
With `O=c1c(-c2ccc(F)cc2)c(-c2ccncc2)[nH]n1-c1ccc(Cl)cc1`, the residual activity came out at 127% in [2]; 40% in experiment [3]; 123% in experiment [6]; 65% in experiment [12]; 100% in [13]; 50% in [14].
Turning to `CC(C)(C)c1nc2c3ccc(F)cc3c3c(=O)[nH]ccc3c2[nH]1`, the residual activity in [1] stood at 9%; in experiment [20], 119%; in experiment [18] it was 67%; in [9] it was 27%; in [15] it was 45%; in experiment [16], 26%. Besides, the residual activity in [17] came to 28%.
`O=C(NC(NC(=S)Nc1ccc(F)c([N+](=O)[O-])c1)C(Cl)(Cl)Cl)C(c1ccccc1)c1ccccc1` (stereo not drawn): the residual activity in experiment [3] amounted to 59%; in experiment [5] it was 73%; in experiment [8], 83%; in experiment [9], 103%; in [15], 99%; in experiment [16], 82%. For the same compound, the residual activity in [17] came to 93%.
Regarding `Nc1n[nH]c2nc3ccccc3nc12`, the residual activity in experiment [1] is 83%; in experiment [4], 122%; in experiment [5] it was 84%; in experiment [20], 120%; in experiment [18], 90%; in experiment [9], 90%. Moreover, the residual activity in [19] was 95%; in experiment [10] it was 87%; in experiment [11], 100%; in experiment [12], 87%; in [13] it was 89%; in experiment [14] it was 66%. Besides, the residual activity stood at 70% in experiment [15], 45% in [16] and 79% in [17].
As to `O=C1Cc2c([nH]c3ccc([N+](=O)[O-])cc23)-c2ccccc2N1`, the residual activity in experiment [2] was determined as 74%; in experiment [3], 59%; in experiment [6], 125%; in [7], 109%; in [20] it was 112%; in experiment [8], 102%. Also, the residual activity was 35% in experiment [19]; 43% in experiment [10]; 40% in experiment [11]; 48% in experiment [12]; 49% in [13]; 24% in experiment [14]. Further, the results for the residual activity in experiment [15], in experiment [16] and in experiment [17] were 30%, 20% and 29%, respectively.
